Among all 350,000 compounds or so, about 7,000 (2%) were called active. No stated cut-off is given here; in the data, active means activation above about 40%; inconclusive means no clear call, values can overlap the other calls; inactive means below that. The list comes from a sample in which actives are over-represented; it also holds similar structures and randomly drawn compounds.
test: Bmi1 luciferase reporter increase in mESCs, primary screen, esBAF inhibitor project, mouse ES cells, Bmi1 luciferase knock-in, single point (AID 602393); conditions: 24 h, at 12.5 µM, active compounds read high, 100% = twice the neutral-well signal;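 further: 0% = median of the plate's neutral control wells and 100% = double that signal; a rise in the Bmi1 reporter signal indicates esBAF inhibition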

SMILES | reporter increase
C[C@@H]1CN([C@H](C)CO)C(=O)c2cc(C#CC3CC3)cnc2O[C@@H]1CN(C)Cc1ccccn1 | -2.08% (inactive)
Cc1nc2ccccc2c(-c2ccccc2)c1C(=O)c1ccccc1 | -1.09% (inactive)
COc1ccc(S(=O)(=O)N[C@@H]2CC[C@@H](CC(=O)NCCc3ccccc3)O[C@@H]2CO)cc1 | 3.19% (inactive)
Cc1noc(C)c1S(=O)(=O)N(C)C[C@H]1OCCCC[C@@H](C)Oc2ccc(NC(=O)c3ccccc3)cc2C(=O)N([C@@H](C)CO)C[C@H]1C | 5.48% (inactive)
CCC(CC)c1nnc(NC(=O)C2=COCCO2)s1 | 53.6% (active)
Cc1ccccc1OCC(=O)Nc1nnc(S(=O)(=O)N2CCCC2)s1 | 1.57% (inactive)
Cc1ccccc1C(=O)Nc1ccccc1Sc1ccccc1 | -8.84% (inactive)
COc1ccc(CNC(=O)c2cc(=O)c3c(C)cc(C)cc3o2)cc1 | 1.4% (inactive)
CN1CCN(S(=O)(=O)c2ccc(NC(=O)c3ccco3)cc2)CC1 | 7.27% (inactive)
C[C@@H]1CN([C@@H](C)CO)S(=O)(=O)c2ccc(C#Cc3cccnc3)cc2O[C@@H]1CN(C)C | -4.81% (inactive)
CC(C)C(C)NC(=O)COc1ncnc2ccccc12 (configuration not stated) | -6.72% (inactive)
C[C@@H]1CCCCO[C@H](CN(C)C(=O)NC2CCCCC2)[C@H](C)CN([C@@H](C)CO)C(=O)c2cc(NC(=O)Nc3ccc(F)cc3)ccc2O1 | 3.4% (inactive)
CN(C)c1ccc(/C=C2\NC(=S)N(Cc3ccccc3)C2=O)cc1 | 42.2% (active)
CS(=O)(=O)Nc1ccc2c(c1)[C@@H]1C[C@H](CC(=O)NCc3ccccn3)O[C@@H](CO)[C@@H]1O2 | 0.762% (inactive)
COCOc1cc(O)c(C(=O)/C=C/c2ccc(OCOC)c(OCOC)c2)c(OCOC)c1 | 15.9% (inactive)
CSc1ccccc1NC(=O)c1cnc2sc(C)cn2c1=O | 68.8% (active)
O=C(C[C@@H]1C[C@@H]2c3cc(NS(=O)(=O)c4ccc(F)cc4)ccc3O[C@@H]2[C@H](CO)O1)N1CCCCC1 | -3.2% (inactive)
C[C@@H]1CN([C@@H](C)CO)C(=O)Cc2cc(NC(=O)Nc3cccc4ccccc34)ccc2O[C@H]1CN(C)S(=O)(=O)c1ccc(Cl)cc1 | -0.13% (inactive)
C#CCSc1nnc(-c2sc3ccccc3c2Cl)o1 | 51% (active)
C[C@@H]1CN([C@@H](C)CO)C(=O)c2cc(NC(=O)c3ccncc3)ccc2O[C@@H]1CN(C)S(C)(=O)=O | 0.579% (inactive)
COc1cccc(S(=O)(=O)N[C@H]2C=C[C@H](CC(=O)NC3Cc4ccccc4C3)O[C@H]2CO)c1 | -3.77% (inactive)
CCn1nccc1C(=O)Nc1ccc(Cl)c(Cl)c1 | 61.9% (active)
